Source: PubChem BioAssay
ELG1 genotoxic: inducers of genotoxicity in HEK293T ELG1-luciferase cells. Potency, µM (titrated, usually from 46 µM), most hits filed as activators. AID 504466. 1.3% of 330,000 active. HEK293T ELG1-luciferase reporter, luminescence, 16 h; also: nearly all actives have a fitted effect of over 60% in size
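Quantitative HTS format in 1536-well plates. HEK293T ELG1-luciferase reporter cells receive test compound and are incubated 16 hr at 37 °C, 5% CO2; ONE-Glo added, 30 min room temperature, then luminescence read.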
FLuc modulator: inhibits or activates purified firefly luciferase, miR-21 counter-screen. P08659. purified FLuc, Km substrates, luminescence inhibition. Potency, µM (doses to about 57.5 µM), most hits filed as inhibitors. 6.9% of 360,000 active. AID 588342; also: nearly all actives have a fitted effect of over 55% in size
Target sequence (P08659 whole entry, looked up): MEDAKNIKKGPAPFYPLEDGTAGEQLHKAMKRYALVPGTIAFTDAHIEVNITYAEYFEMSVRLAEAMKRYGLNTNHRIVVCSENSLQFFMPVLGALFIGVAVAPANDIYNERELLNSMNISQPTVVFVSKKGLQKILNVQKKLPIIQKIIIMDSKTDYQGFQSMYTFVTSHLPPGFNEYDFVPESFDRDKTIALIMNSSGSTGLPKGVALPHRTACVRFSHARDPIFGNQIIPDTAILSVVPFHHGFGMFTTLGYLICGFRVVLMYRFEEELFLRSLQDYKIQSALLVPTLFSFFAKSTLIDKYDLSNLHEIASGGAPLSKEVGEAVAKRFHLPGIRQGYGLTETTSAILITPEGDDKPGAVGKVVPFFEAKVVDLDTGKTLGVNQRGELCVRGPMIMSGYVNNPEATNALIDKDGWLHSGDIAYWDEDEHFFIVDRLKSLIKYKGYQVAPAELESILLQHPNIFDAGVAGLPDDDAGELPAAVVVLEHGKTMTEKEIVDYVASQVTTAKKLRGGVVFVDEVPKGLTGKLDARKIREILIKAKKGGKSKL
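Purified P. pyralis luciferase, 10 nM final, with Km-level 10 uM D-luciferin and 10 uM ATP in 50 mM Tris acetate pH 7.5, 10 mM Mg acetate, 0.01% Tween-20, 0.05% BSA; 6-point qHTS titration about 60 µM downward; luminescence read.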
ELG1 repair inh: blocks ELG1-dependent DNA repair in HEK293T cells; HEK293T ELG1-luciferase reporter, luminescence, 16 h; DNA damage induced by 5-fluorouridine; Potency, µM (series often up to 46.1 µM), actives largely listed as inhibitors; 2.3% of 330,000 active; AID 504467; also: nearly all actives have a fitted effect of over 55% in size
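5-Fluorouridine DNA damage + compound/DMSO, 2,000 cells/well, 16 h, 37 °C/5% CO2. ONE-Glo, 30 min RT, luminescence. Readout = decrease in reporter signal.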
SMN2 splice enh: SMN2 splice variant enhancement; 2.8% of 210,000 active; AID 1458; HEK293 SMN2-luciferase splicing reporter, luminescence, 30-36 h; Potency, µM (top dose mostly 46.1 µM), actives largely listed as activators; also: nearly all actives have a fitted effect of over 55% in size
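qHTS luciferase splicing reporter: luminescence rises when SMN2 exon 7 is included in transfected HEK293 cells. Compound exposure lasted 30-36 h at 37C, with 4.5 mM final sodium butyrate as control, followed by a ONE-Glo read.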
Rab9 promoter act: activators of Rab9 promoter; Huh7 Rab9 promoter-luciferase reporter, luminescence, 24 h; Potency, µM (top dose mostly 9.22 µM), most hits filed as activators; 2.8% of 320,000 active; also: nearly all actives have a fitted effect of over 60% in size
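Cell-based reporter: Huh7 stable for Rab9 promoter-driven luciferase, plated in reduced-serum medium with 10% FBS at 1500 cells/well, compound-treated 24 h at 37 °C, luminescence read after 10 min reagent.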
NPC1 prom act: activates the NPC1 promoter; Huh7 NPC1 promoter luciferase reporter, 24 h; Potency, µM (doses to about 9.22 µM), actives largely listed as activators; 2.4% of 320,000 active; also: nearly all actives have a fitted effect of over 60% in size
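Quantitative HTS used a cell-based reporter: Huh7 cells stably bearing the NPC1 promoter upstream of luciferase were treated with compounds for 24 h, and promoter activation was read as luminescence.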
A number is an active result; – = inactive; ? = inconclusive; · = no result shown; [ ] = another dose, or the depositor's remark. Rows were chosen to be rich in hits. Some 9.2% of all compounds tested hit in one or more screens of this group. Calls follow the shape of the dose curve; as a rule, active = well fitted curve in the direction sought with a large enough effect; inconclusive = small, poorly fitted or top-dose-only effect, or another doubt; inactive = no such curve, though single readings can be large; an effect the other way counts as inactive or inconclusive.

SMILES	ELG1 genotoxic	FLuc modulator	ELG1 repair inh	SMN2 splice enh	Rab9 promoter act	NPC1 prom act
Cc1ccc(CSc2cn(CC(=O)N3CCCC3)c3ccccc23)cc1	·	15.1µM	·	·	·	·
CC(C)c1cc(N2CCOCC2)n2ncc(-c3ccccc3)c2n1	–	–	–	·	–	–
CCCOc1cccc(-c2nnc(NC(=O)c3ccco3)s2)c1	?	27µM	–	·	–	–
O=C(N/N=C/c1sc(=O)n(-c2ccccc2)c1Cl)c1ccccc1	–	6.01µM	?	7.08µM	1.78µM	1.58µM
CSc1ccccc1OCc1cc(C(=O)NCCC2CCCCO2)no1 (stereo not given)	–	?	?	·	–	?
Cc1c(/C=C/C(=O)c2ccc(C(C)C)cc2)cnn1C	?	1.9µM	?	–	?	–
COc1cc2c(cc1OC)C1(Nc3c-2c(Cc2ccccc2)nn3-c2ccccc2)C(=O)Nc2ccccc21 (stereo not given)	–	–	13µM	–	–	–
CCC(C)NCC(=O)Nc1cc(S(=O)(=O)N(CC)c2ccccc2)ccc1Cl (stereo not given)	–	–	–	–	–	–
CCCCOC(=O)Nc1nnc(/C=C/c2ccc(OC)cc2)s1	–	?	?	–	–	–
Cn1c(Nc2ccccc2)nc2ccccc21	–	?	?	·	–	–
O=C(c1cc(-c2ccccc2Cl)on1)N1CCCC1	?	1.2µM	?	·	?	?
O=C(C1CCN(S(=O)(=O)c2cccnc2)CC1)N1CCN(c2cccc(Cl)c2)CC1	–	–	21µM	–	–	–
CCOC(=O)c1ccc2nc(Nc3nc4ccc(F)cc4s3)sc2c1	–	?	?	–	–	–
Cc1ccc(-c2cc(C(F)F)n3ncc(C(=O)N4CCc5ccccc54)c3n2)cc1	–	–	21µM	–	–	–
CCc1ccc(C(=O)Nc2ccc3nc(C)ccc3c2)cc1	?	5.36µM	?	·	2.82µM	3.55µM
CCOC(=O)c1cc2c(=O)n3ccccc3nc2n(CCOC)c1=NC(=O)c1cc2ccccc2o1	·	–	·	–	·	·
COC(=O)c1sc(NC(=O)c2ccc(C)o2)nc1C	?	5.36µM	?	1.58µM	2.82µM	?
CCCCOc1ccc(C(=O)Nc2ccc3c(c2)CCCN3C(=O)c2cccs2)cc1	·	–	·	·	·	·
CCOC(=O)c1sc(Nc2ccc(OCC)cc2)nc1C	–	?	–	·	–	–
Cc1cc(-c2nnco2)c(C)n1-c1ccccc1	11.2µM	12µM	?	?	?	?
Cc1cc(C(=O)Nc2nnc(C3CCCCC3)s2)no1	·	?	·	–	·	·
COc1ccc2nc(NC(=O)c3ccccc3O)sc2c1	?	0.13µM	?	·	0.79µM	1.3µM
Cc1[nH]c2ccccc2c1/C=N/Nc1ccc(F)cc1F	?	?	?	–	?	–
C=CCOc1ccc(/C=C2\SC(=Nc3cccnc3)NC2=O)cc1	–	7.57µM	?	·	–	–
O=C(N/N=C/c1coc2ccccc2c1=O)c1ccc(Cl)cc1	–	–	–	·	–	–
SMILES	ELG1 genotoxic	FLuc modulator	ELG1 repair inh	SMN2 splice enh	Rab9 promoter act	NPC1 prom act
CC(C)(C)C(=O)CSc1nc2ncc(Br)cc2[nH]1	–	19µM	–	·	–	–
CCOC(=O)c1c(NC(=O)c2ccco2)sc2c1CCCCC2	–	17µM	–	–	–	–
Cc1cc(Br)ccc1NC(=O)CNC(=O)CSc1nccn1C	–	·	–	·	·	·
Cc1ccc(S(=O)(=O)N(C)CCCC(=O)Nc2ccncc2)cc1	–	–	5.8µM	–	–	–
O=C1Nc2ccc(S(=O)(=O)NCC3CCCO3)c3cccc1c23 (stereo not given)	–	–	–	·	–	–
CCOC(=O)c1c(C)n(-c2ccccc2)c2ccc(OC(=O)c3cccc(Cl)c3)cc12	·	–	·	–	·	·
CCC/C(=N\NC(=O)c1ccco1)c1ccc(Cl)s1	–	–	–	·	–	–
Cc1oc(-c2ccc(Cl)cc2)nc1CN1CCCC(C(=O)NCc2cccnc2)C1 (stereo not given)	–	–	6.5µM	–	–	–
Cc1ccc(NC(=O)c2nc(S(=O)(=O)Cc3ccc(F)cc3)ncc2Cl)cc1C	·	–	·	·	·	·
COC(=O)c1ccccc1	·	·	·	–	·	·
CCN(CC)P(=O)(Nc1cccc(C(F)(F)F)c1)c1ccc(N(C)C)cc1NC(=O)c1ccco1 (stereo not given)	–	–	21µM	–	–	–
Cc1ccc(-n2nnc(-c3nccn3C)n2)cc1	1.8µM	1.3µM	?	·	0.35µM	0.5µM
COc1ccc(-c2nnc(SCC(=O)Nc3ccccc3OC)o2)cc1	?	27µM	?	11µM	1.6µM	2.8µM
COc1cc(Cl)ccc1OCc1cc(C(=O)NC(C)Cc2cccnc2)no1 (stereo not given)	–	8.5µM	?	·	?	?
COc1cccc(NC(=O)Nc2ccc(Cc3ccncc3)cc2)c1	–	16.9µM	–	–	–	–
O=C(c1csc(Nc2ccccc2Cl)n1)N1CCCC1	–	?	?	13µM	?	?
Cc1ccc(C)c(OCc2nc3ccccc3n2C)c1	·	?	·	–	·	·
Cc1cc(NC(=O)c2oc3ccccc3c2C)ccc1-n1cnnn1	–	4.8µM	–	–	–	–
NCC1O[C@H](O[C@@H]2C(O)[C@H](O[C@H]3OC(CO)C(O)C(N)C3O)[C@@H](N)C[C@H]2N)[C@@H](N)CC1O (stereo not given in full)	·	·	·	–	·	·
COC(=O)c1ccc(COc2cccc3c2CCN(Cc2ccccc2)C3=O)o1	–	–	23µM	–	–	–
Nc1nnc(N2CCCCCC2)s1	–	–	–	–	–	–
C/C1=C/CC(C)(C)/C=C/C/C(C)=C/CC1	·	·	·	–	·	·
NNC(=O)c1nn(-c2ccc(Cl)cc2)cc1O	–	13µM	–	·	?	?
COc1ccc(-c2csc(N(CCCN(C)C)C(=O)c3ccccc3C)n2)cc1	–	–	?	·	0.282µM	–
O=S(=O)(NNc1cccc(Cl)n1)c1ccc(Cl)cc1	–	–	–	·	–	–
Cc1ccc(C(=O)O/N=C/c2c(N3CCOCC3)n(C)c3ccccc23)cc1	–	6µM	?	–	–	–
O=C1CC(C(=O)N2CCN(c3ccccc3)CC2)CN1Cc1ccccc1 (stereo not given)	–	·	–	·	·	·
Cn1nccc1C(=O)NC(=S)Nc1sc2c(c1C#N)CCCCC2	–	3.8µM	?	–	?	?
CCN(Cc1ccccc1)C(=O)C(CC(C)C)NS(=O)(=O)c1ccc2c(c1)CCN2C(C)=O (stereo not given)	·	–	·	–	·	·
CCC(=O)Nc1ccc2oc(-c3cccc(C)c3)nc2c1	0.41µM	0.54µM	?	0.5µM	0.28µM	0.11µM
